Some test systems named below: SK-MEL-2 melanoma; EKVX NSCLC; UO-31 renal; TK-10 renal; ACHN renal; CAKI-1 renal; A498 renal; CCRF-CEM leukemia; MOLT-4 leukemia; SN12C renal.
What all share (assay): NCI-60 one-dose screen, 48 h (100 = growth as untreated, 0 = no growth, -100 = all killed)
Common to all, as to details: 10 µM unless noted

This is part of a sample that, as a whole, favours compounds with a hit. Of some 83,000 tested, about 20% had one in any assay.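 96-well plates, one dose, 48 hours. Percent growth reported; active if below 10.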 A number with no mark means an inactive call. Active and inactive are the calls of the source.

Turning to `CSc1ccc2c3c(n(CCCn4ccnc4)c(=O)c2c1)-c1ccccc1C3=O`, the growth is 97.1% in the experiment with SK-MEL-2 melanoma; 84.4% in the experiment with EKVX NSCLC; 26.3% in the experiment with UO-31 renal; 83.1% in the experiment on TK-10 renal; 12.4% with ACHN renal; 24.6% with CAKI-1 renal. The growth with A498 renal is 68.5%; with CCRF-CEM leukemia it was 15.6%; in the experiment on MOLT-4 leukemia, -3.86% (active).

For the molecule `CCOC(=O)c1c(C)nc2ccccc2c1/C=C/c1ccc(F)cc1`, the growth with SK-MEL-2 melanoma was 75.2%; with EKVX NSCLC it was 60.3%; in the experiment on UO-31 renal, 62.8%; with TK-10 renal, 82.3%; in the experiment on ACHN renal, 75.5%; in the experiment with CAKI-1 renal, 67.7%. Further, the growth was 75.4% in the experiment on A498 renal, 67.8% with CCRF-CEM leukemia and 42.8% in the experiment on MOLT-4 leukemia.

`CN(C)CCCn1c2c(c3cnccc3c1=O)C(=O)c1ccccc1-2`: the growth in the experiment on SK-MEL-2 melanoma was -13.5% (active); in the experiment with EKVX NSCLC, 40.9%; in the experiment on UO-31 renal, -39% (active); with TK-10 renal, 3.67% (active); in the experiment with ACHN renal, -25.9% (active); in the experiment with CAKI-1 renal it was 1% (active). In addition, the growth in the experiment with A498 renal was 25.8%; with CCRF-CEM leukemia it was 9.81% (active); with MOLT-4 leukemia, -2.22% (active).

Consider `COc1ccc2c(c1)CC[C@@H]1[C@@H]2CC[C@]2(C)C3C(=CC(COC(C)=O)C4C(=O)N(c5ccc(Cl)cc5)C(=O)C43)C[C@@H]12` (stereo not given in full), for which the growth with SK-MEL-2 melanoma was 108%; in the experiment on EKVX NSCLC, 108%; in the experiment on SN12C renal it was 101%; in the experiment with UO-31 renal, 79.1%; with ACHN renal, 95.8%; with CAKI-1 renal it was 108%. The growth in the experiment on A498 renal is 108%; in the experiment with CCRF-CEM leukemia, 75.5%; in the experiment on MOLT-4 leukemia, 63.9%.

Regarding `COc1cc(-c2cc(-c3ccc(Nc4nc(Nc5ccc(Cl)cc5)nc(Nc5ccc(Cl)cc5)n4)cc3)no2)cc(OC)c1OC`, the growth in the experiment on SK-MEL-2 melanoma was 55.2%; in the experiment on EKVX NSCLC, 67.1%; in the experiment with UO-31 renal, 61.6%; with TK-10 renal, 108%; in the experiment on ACHN renal, 78.9%; in the experiment with CAKI-1 renal it was 75.4%. Also, the results for the growth in the experiment with A498 renal, with CCRF-CEM leukemia and with MOLT-4 leukemia were 68.3%, -5.88% (active) and -10.3% (active), respectively.

Take `Oc1ccc(-c2nc3ccc4[nH]ncc4c3c3c2CCCC3)c(F)c1`: the growth in the experiment with SK-MEL-2 melanoma is -13.3% (active); with EKVX NSCLC, 38.3%; in the experiment with SN12C renal, 44.8%; with UO-31 renal, 17.5%; in the experiment on ACHN renal, 11.9%; in the experiment on CAKI-1 renal, 13%. Moreover, the growth was 30.1% with A498 renal, 12% in the experiment with CCRF-CEM leukemia and 2.01% (active) in the experiment on MOLT-4 leukemia.

As to `Clc1ccc(Nc2ncc(Cc3cccc(Cl)c3Cl)s2)cc1`, the growth with SK-MEL-2 melanoma was 101%; in the experiment with EKVX NSCLC, 97.9%; in the experiment on UO-31 renal, 72.5%; in the experiment on TK-10 renal, 98.3%; in the experiment on ACHN renal, 97.5%; with CAKI-1 renal, 87.7%. The growth in the experiment with A498 renal was 93.7%; with CCRF-CEM leukemia, 94%; in the experiment with MOLT-4 leukemia, 86.7%.

`Cc1ccc(S(=O)(=O)OC[C@]23CCC(C)(C)C[C@H]2C2=CC[C@@H]4[C@@]5(C)CCCNC(C)(C)[C@@H]5CC[C@@]4(C)[C@]2(C)CC3)cc1`: the growth is 102% in the experiment on SK-MEL-2 melanoma; 83% in the experiment with EKVX NSCLC; 60.2% in the experiment on UO-31 renal; 73% in the experiment on TK-10 renal; 48.6% with ACHN renal; 41.9% in the experiment on CAKI-1 renal. Besides, the growth is 95.4% in the experiment on A498 renal, 34.5% in the experiment with CCRF-CEM leukemia and 12.9% in the experiment on MOLT-4 leukemia.

As to `CC1(C)CC[C@]23CC[C@]4(C)[C@H](CC[C@@H]5[C@@]6(C)CCNCC(C)(C)[C@@H]6CC[C@]54C)[C@H]2[C@H]1OC3`, the growth in the experiment on SK-MEL-2 melanoma was 99.1%; in the experiment on EKVX NSCLC, 109%; in the experiment on UO-31 renal, 99.5%; in the experiment on TK-10 renal, 108%; in the experiment on ACHN renal it was 106%; with CAKI-1 renal, 93.9%. The figures for the growth in the experiment with A498 renal, in the experiment with CCRF-CEM leukemia and in the experiment with MOLT-4 leukemia were 117%, 70.8% and 58.7%, respectively.

As to `CCOC(=O)NC(=S)n1oc(=O)c2ccccc21`, the growth is 110% in the experiment with SK-MEL-2 melanoma; 101% in the experiment on EKVX NSCLC; 102% in the experiment with SN12C renal; 82.2% with UO-31 renal; 101% in the experiment on ACHN renal; 90.4% with CAKI-1 renal. In addition, the growth in the experiment with CCRF-CEM leukemia is 101%; with MOLT-4 leukemia it was 95.9%.

For `Cc1ccc2c(c1)sc1nc(-c3c[nH]c4ccccc34)c(Nc3ccccc3)n12`, the growth with SK-MEL-2 melanoma was 109%; in the experiment on EKVX NSCLC, 101%; in the experiment with UO-31 renal, 77.3%; with TK-10 renal, 114%; with ACHN renal, 100%; with CAKI-1 renal it was 79.8%. For the same molecule, the growth in the experiment with A498 renal is 109%; in the experiment on CCRF-CEM leukemia, 107%; in the experiment on MOLT-4 leukemia, 98.7%.

For `CCCOC(=O)Nc1nc2ccc(SCC)cc2s1`, the growth in the experiment with SK-MEL-2 melanoma was 76.2%; in the experiment on EKVX NSCLC it was 94.3%; with SN12C renal it was 89.6%; with UO-31 renal, 90.7%; with ACHN renal it was 107%; with CAKI-1 renal, 79.8%. Further, the growth with A498 renal was 70.7%; in the experiment on CCRF-CEM leukemia it was 72.1%; in the experiment on MOLT-4 leukemia, 72.9%.

Regarding `N#Cc1c(-c2ccccc2)nc2c(c(-c3ccc(Cl)cc3)nn2-c2ccccc2)c1-c1ccc([N+](=O)[O-])cc1`, the growth with SK-MEL-2 melanoma was 104%; in the experiment with EKVX NSCLC, 103%; with UO-31 renal it was 81.2%; in the experiment with TK-10 renal, 121%; with ACHN renal it was 97.5%; in the experiment on CAKI-1 renal, 79%. In addition, the growth in the experiment with A498 renal was 99.7%; in the experiment on CCRF-CEM leukemia, 90.6%; in the experiment with MOLT-4 leukemia, 97.1%.

Turning to `Cc1cc(C(=O)CCCC(=O)c2cc(C)c(O)c(C)c2)cc(C)c1O`, the growth was 101% in the experiment on SK-MEL-2 melanoma; 111% with EKVX NSCLC; 83.6% in the experiment with UO-31 renal; 105% in the experiment on TK-10 renal; 91% in the experiment with ACHN renal; 93.5% in the experiment on CAKI-1 renal. Further, the growth in the experiment with A498 renal is 91.9%; in the experiment on CCRF-CEM leukemia, 96.6%; in the experiment on MOLT-4 leukemia, 106%.
